Results as given in PubChem BioAssay (Tox21).
Inconclusive results are not listed. Calls of active or inactive are those of the source. Unless noted, calls follow the shape of the dose curve; as a rule, active = well fitted curve in the direction sought with a large enough effect in the repeat runs; inconclusive = weak or mixed curves; inactive = no such curve, though single readings can be large; an effect the other way counts as inactive or inconclusive.

Tests used:
[1] = qHTS assay to identify aromatase inhibitors - cell viability counter screen (AID 743084);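 also: cells stimulated with testosterone during compound exposure; nearly all actives have a fitted effect of over 55% in size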; also: potency is read from the fitted curve at half-maximal effect
[2] = molecular target: Aryl hydrocarbon receptor (Homo sapiens) (UniProt P35869); experiment: qHTS assay to identify small molecule that activate the aryl hydrocarbon receptor (AhR) signaling pathway (AID 743085); also: nearly all actives have a fitted effect of over 15% in size; also: potency is read from the fitted curve at half-maximal effect;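 as to activation: HG2L7.5c1 human HepG2 liver cells with stably integrated DRE-driven firefly reporter; series mostly up to about 70 µM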
Aryl hydrocarbon receptor (Homo sapiens), sequence (P35869 whole entry, looked up): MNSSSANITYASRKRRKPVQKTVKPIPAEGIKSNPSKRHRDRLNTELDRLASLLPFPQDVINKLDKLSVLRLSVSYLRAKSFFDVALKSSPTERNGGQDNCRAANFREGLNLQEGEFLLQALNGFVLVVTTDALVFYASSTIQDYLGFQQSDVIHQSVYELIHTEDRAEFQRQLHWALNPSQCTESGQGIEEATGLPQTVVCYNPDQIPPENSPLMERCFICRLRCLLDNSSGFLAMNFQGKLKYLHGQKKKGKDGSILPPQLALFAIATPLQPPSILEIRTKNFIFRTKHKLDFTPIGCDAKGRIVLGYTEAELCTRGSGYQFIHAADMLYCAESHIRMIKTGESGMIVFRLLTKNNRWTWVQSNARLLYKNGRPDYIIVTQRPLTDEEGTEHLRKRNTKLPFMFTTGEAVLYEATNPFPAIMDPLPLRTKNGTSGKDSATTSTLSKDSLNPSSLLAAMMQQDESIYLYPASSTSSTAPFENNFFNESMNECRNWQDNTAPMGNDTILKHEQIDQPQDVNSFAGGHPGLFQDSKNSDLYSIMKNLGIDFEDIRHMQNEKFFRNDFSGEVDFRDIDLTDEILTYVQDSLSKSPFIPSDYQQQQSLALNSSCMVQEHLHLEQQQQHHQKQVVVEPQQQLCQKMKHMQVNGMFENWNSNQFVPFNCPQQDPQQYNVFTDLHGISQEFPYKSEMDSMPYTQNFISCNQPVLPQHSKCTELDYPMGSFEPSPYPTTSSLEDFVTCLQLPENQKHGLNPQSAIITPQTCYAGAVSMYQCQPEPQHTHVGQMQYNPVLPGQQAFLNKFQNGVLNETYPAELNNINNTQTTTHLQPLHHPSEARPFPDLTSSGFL
Method in brief: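 Luminescence read-out: ONE-Glo reagent, 30 min at room temperature, in HG2L7.5c1 HepG2 reporter cells treated 24 h at 37C. Viability was measured beforehand by CellTiter-Fluor fluorescence after 30 min at 37C.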

[3] = qHTS assay for small molecule activators of the heat shock response signaling pathway - cell viability counter screen (AID 743209); also: nearly all actives have a fitted effect of over 50% in size
Method in brief: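 HSE-bla HeLa; 1500 cells/well; overnight 37 C, 5% CO2; compound 5 h 37 C; LiveBLAzer B/G substrate 2.5 h RT; CellTiter-Glo 30 min RT; luminescence.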

[4] = qHTS assay to identify small molecule antagonists of the farnesoid-X-receptor (FXR) signaling pathway - cell viability counter screen (AID 743221; active = well fitted cell-killing curve with a large enough effect in the repeat runs, not every such curve was filed as active; also: nearly all actives have a fitted effect of over 50% in size)
Method in brief: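 HEK 293T FXR-bla cells, 5 h pre-incubation; compound + CDCA 50 uM final, 16 h, 37 C; beta-lactamase FRET read first, then CellTiter-Glo luminescence, 30 min RT.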

[5] = qHTS assay to identify small molecule that activate the aryl hydrocarbon receptor (AhR) signaling pathway - cell viability counter screen (AID 743086);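 also: HepG2 liver cells carrying the AhR DRE luciferase reporter; series mostly up to about 70 µM; nearly all actives have a fitted effect of over 45% in size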
Method in brief: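 HepG2-AhR-luc (HG2L7.5c1) cells, 4000/well, treated 24 h at 37 C with compound; viability measured as CellTiter-Fluor fluorescence after 30 min in the same wells as the luciferase read.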

[6] = qHTS assay for small molecule activators of the heat shock response signaling pathway (AID 743210; active = well fitted activation curve with a large enough effect in the signal ratio in the repeat runs, with a control signal flat, not every such curve was filed as active; the % refers to the signal ratio;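 also: HeLa cells with beta-lactamase reporter driven by heat shock elements; series mostly up to about 63 µM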)
Method in brief: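 Beta-lactamase reporter read-out: FRET substrate fluorescence after 2.5 h at RT, following 5 h compound treatment at 37 C of HeLa cells carrying HSE-driven bla reporter; quantitative HTS format.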

[7] = qHTS assay to identify small molecule agonists of the peroxisome proliferator-activated receptor delta (PPARd) signaling pathway - cell viability counter screen (AID 743211); also: nearly all actives have a fitted effect of over 55% in size; also: potency is read from the fitted curve at half-maximal effect
Method in brief: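 Read-out: CellTiter-Glo luminescence, 30 min RT, measured in the same wells as the beta-lactamase reporter. Cells: GeneBLAzer PPAR delta UAS-bla HEK293H, 3000 cells/well, compound exposure 17 h at 37C.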

[8] = qHTS assay to identify small molecule agonists of the farnesoid-X-receptor (FXR) signaling pathway - cell viability counter screen (AID 743218); also: nearly all actives have a fitted effect of over 45% in size; also: potency is read from the fitted curve at half-maximal effect
Method in brief: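 Luminescence from CellTiter-Glo, read after 30 min at RT, reports viability of GeneBLAzer FXR-UAS-bla HEK 293T cells treated 16 h with compounds in the wells used for the beta-lactamase reporter.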

[9] = molecular target: Vitamin D3 receptor (Homo sapiens) (UniProt P11473); experiment: qHTS assay to identify small molecule antagonists of the vitamin D receptor (VDR) signaling pathway (AID 743223; active = well fitted inhibition curve with a large enough effect in the signal ratio in the repeat runs, not every such curve was filed as active; the % refers to the signal ratio)
Vitamin D3 receptor (Homo sapiens), sequence (P11473 whole entry, looked up): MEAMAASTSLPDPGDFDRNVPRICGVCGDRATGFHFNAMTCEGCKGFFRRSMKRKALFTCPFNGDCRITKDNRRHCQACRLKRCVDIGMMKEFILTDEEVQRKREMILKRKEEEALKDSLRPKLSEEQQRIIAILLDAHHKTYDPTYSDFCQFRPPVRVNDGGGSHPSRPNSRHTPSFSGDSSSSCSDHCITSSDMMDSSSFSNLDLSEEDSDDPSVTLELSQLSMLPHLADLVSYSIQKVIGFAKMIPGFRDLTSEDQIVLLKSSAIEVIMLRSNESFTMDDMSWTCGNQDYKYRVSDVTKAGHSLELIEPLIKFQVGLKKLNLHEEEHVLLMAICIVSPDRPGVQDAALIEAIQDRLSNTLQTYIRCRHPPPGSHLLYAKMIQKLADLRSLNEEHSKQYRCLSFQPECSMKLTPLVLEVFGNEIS
Method in brief: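 Beta-lactamase reporter read-out: FRET substrate fluorescence after 2 h at room temperature, following 16 h exposure of VDR-bla cells to test compound plus 3 nM (final) 1alpha,25-dihydroxyvitamin D3 agonist at 37C.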

[10] = molecular target: Peroxisome proliferator-activated receptor gamma (Homo sapiens) (UniProt P37231); experiment: qHTS assay to identify small molecule agonists of the peroxisome proliferator-activated receptor gamma (PPARg) signaling pathway (AID 743094; active = well fitted activation curve with a large enough effect in the signal ratio in the repeat runs, not every such curve was filed as active; the % refers to the signal ratio; also: potency is read from the fitted curve at half-maximal effect)
Peroxisome proliferator-activated receptor gamma (Homo sapiens), sequence (P37231 whole entry, looked up): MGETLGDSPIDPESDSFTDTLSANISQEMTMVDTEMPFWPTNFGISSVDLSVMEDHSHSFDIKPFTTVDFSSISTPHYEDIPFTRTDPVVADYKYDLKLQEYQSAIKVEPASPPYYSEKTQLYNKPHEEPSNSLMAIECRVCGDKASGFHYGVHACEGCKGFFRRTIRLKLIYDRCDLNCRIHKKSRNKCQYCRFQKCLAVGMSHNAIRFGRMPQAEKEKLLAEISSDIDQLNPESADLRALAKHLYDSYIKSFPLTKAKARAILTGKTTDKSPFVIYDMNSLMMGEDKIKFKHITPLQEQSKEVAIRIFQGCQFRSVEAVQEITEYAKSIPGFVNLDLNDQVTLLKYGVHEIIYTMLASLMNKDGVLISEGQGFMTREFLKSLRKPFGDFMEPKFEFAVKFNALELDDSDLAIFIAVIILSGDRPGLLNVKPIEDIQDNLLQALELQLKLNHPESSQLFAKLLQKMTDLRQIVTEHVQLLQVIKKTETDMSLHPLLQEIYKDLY
Method in brief: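 HEK293H PPARg-bla cells, 5 h settle at 37C/5% CO2; compound (DMSO) 17 h, 37C; B/G FRET substrate 1 h RT; fluorescence intensity read-out. qHTS format.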

[11] = qHTS assay to identify small molecule antagonists of the peroxisome proliferator-activated receptor gamma (PPARg) signaling pathway - cell viability counter screen (AID 743194); conditions: Potency: co-treated with 50 nM rosiglitazone; also: nearly all actives have a fitted effect of over 55% in size; also: potency is read from the fitted curve at half-maximal effect
Method in brief: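 Cytotoxicity counter screen in PPARg-bla HEK293H cells, same wells as reporter assay. Compounds plus 50 nM rosiglitazone (final) for 17 h at 37 C, then viability read by CellTiter-Glo luminescence.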

[12] = qHTS assay for small molecule agonists of the antioxidant response element (ARE) signaling pathway (AID 743202; active = well fitted activation curve with a large enough effect in the signal ratio in the repeat runs, not every such curve was filed as active; the % refers to the signal ratio; also: potency is read from the fitted curve at half-maximal effect)
Method in brief: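 HepG2 ARE-bla reporter line, 2,000 cells/well; 5 h preincubation 37 C/5% CO2; compound (DMSO) 16 h 37 C; B/G FRET substrate 2 h RT; fluorescence intensity.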

[13] = qHTS assay for small molecule agonists of the antioxidant response element (ARE) signaling pathway - cell viability counter screen (AID 743203; calls by dose curve; also: nearly all actives have a fitted effect of over 55% in size; also: potency is read from the fitted curve at half-maximal effect)
Method in brief: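 Luminescence read-out (CellTiter-Glo, 30 min at room temperature) measured cell viability in the same wells as the ARE beta-lactamase reporter. HepG2 ARE-bla cells were treated with compounds for 16 hrs at 37C/5% CO2.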

[14] = molecular target: Peroxisome proliferator-activated receptor delta (Homo sapiens) (UniProt Q03181); experiment: qHTS assay to identify small molecule agonists of the peroxisome proliferator-activated receptor delta (PPARd) signaling pathway (AID 743212; calls by dose curve)
Peroxisome proliferator-activated receptor delta (Homo sapiens), sequence (Q03181 whole entry, looked up): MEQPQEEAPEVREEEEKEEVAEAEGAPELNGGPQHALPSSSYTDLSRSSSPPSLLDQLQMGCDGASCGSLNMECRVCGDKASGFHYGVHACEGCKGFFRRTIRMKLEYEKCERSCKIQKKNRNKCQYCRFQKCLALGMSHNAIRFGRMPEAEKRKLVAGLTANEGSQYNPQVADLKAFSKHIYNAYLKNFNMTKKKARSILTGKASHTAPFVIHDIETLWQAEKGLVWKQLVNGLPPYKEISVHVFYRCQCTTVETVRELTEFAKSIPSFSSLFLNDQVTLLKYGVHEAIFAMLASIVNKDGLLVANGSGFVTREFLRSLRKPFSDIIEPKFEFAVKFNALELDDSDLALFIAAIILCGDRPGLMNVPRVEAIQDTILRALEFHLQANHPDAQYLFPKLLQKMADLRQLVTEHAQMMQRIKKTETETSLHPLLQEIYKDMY
Method in brief: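 Read-out: beta-lactamase FRET fluorescence after 2 h room-temperature incubation with LiveBLAzer B/G substrate. Cells were HEK293H carrying a UAS-bla reporter for PPARd, treated at 37 C with DMSO-dissolved compounds.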

[15] = qHTS assay to identify small molecule antagonists of the peroxisome proliferator-activated receptor delta (PPARd) signaling pathway - cell viability counter screen (AID 743213); also: nearly all actives have a fitted effect of over 50% in size; also: potency is read from the fitted curve at half-maximal effect
Method in brief: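 Agonist-stimulated (L165041, 300 nM final) HEK293H PPARd UAS-bla cells are exposed to compounds for 17 h at 37 C, and ATP-based luminescence (CellTiter-Glo) from the same wells reports cytotoxicity.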

[16] = molecular target: Peroxisome proliferator-activated receptor delta (Homo sapiens) (UniProt Q03181); experiment: qHTS assay to identify small molecule antagonists of the peroxisome proliferator-activated receptor delta (PPARd) signaling pathway (AID 743215; active = well fitted inhibition curve with a large enough effect in the signal ratio in the repeat runs, not every such curve was filed as active; the % refers to the signal ratio; also: series mostly up to about 62 µM)
Method in brief: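 HEK293H GeneBLAzer PPARd UAS-bla reporter cells; cpd + L165041 300 nM final, 17 h 37 C; LiveBLAzer B/G FRET substrate 2 h RT; fluorescence intensity read-out. Antagonist mode.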

[17] = molecular target: Bile acid receptor (Homo sapiens) (UniProt Q96RI1); experiment: qHTS assay to identify small molecule antagonists of the farnesoid-X-receptor (FXR) signaling pathway (AID 743217; active = well fitted inhibition curve with a large enough effect in the signal ratio in the repeat runs, not every such curve was filed as active; the % refers to the signal ratio)
Bile acid receptor (Homo sapiens), sequence (Q96RI1 whole entry, looked up): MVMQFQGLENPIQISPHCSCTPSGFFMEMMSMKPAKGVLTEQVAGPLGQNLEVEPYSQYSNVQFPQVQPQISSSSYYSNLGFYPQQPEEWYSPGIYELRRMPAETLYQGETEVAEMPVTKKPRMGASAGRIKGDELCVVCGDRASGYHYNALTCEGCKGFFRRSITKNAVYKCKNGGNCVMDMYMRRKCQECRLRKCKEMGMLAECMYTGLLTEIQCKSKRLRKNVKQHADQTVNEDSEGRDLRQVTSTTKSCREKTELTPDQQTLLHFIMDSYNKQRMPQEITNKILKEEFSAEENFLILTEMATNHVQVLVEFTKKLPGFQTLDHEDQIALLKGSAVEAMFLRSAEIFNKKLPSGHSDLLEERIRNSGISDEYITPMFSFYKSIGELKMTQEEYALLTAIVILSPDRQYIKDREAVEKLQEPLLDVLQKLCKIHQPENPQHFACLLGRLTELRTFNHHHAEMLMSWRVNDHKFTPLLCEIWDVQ
Method in brief: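 Read-out: beta-lactamase FRET fluorescence (LiveBLAzer B/G substrate, 2 h, room temperature) in GeneBLAzer FXR-UAS-bla HEK 293T cells. Compounds were co-dosed with 50 uM chenodeoxycholic acid (final) and incubated 16 h at 37 °C.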

[18] = molecular target: Bile acid receptor (Homo sapiens) (UniProt Q96RI1); experiment: qHTS assay to identify small molecule agonists of the farnesoid-X-receptor (FXR) signaling pathway (AID 743220; active = well fitted activation curve with a large enough effect in the signal ratio in the repeat runs, not every such curve was filed as active; the % refers to the signal ratio)
Method in brief: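 FXR-UAS-bla HEK 293T cells carrying a UAS-driven beta-lactamase reporter were plated for 5 h at 37C/5% CO2, then exposed to DMSO-dissolved Tox21 10K compounds for 16 h at 37C. A LiveBLAzer B/G FRET substrate was loaded for 2 h at room temperature before fluorescence reading.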

[19] = molecular target: Vitamin D3 receptor (Homo sapiens) (UniProt P11473); experiment: qHTS assay to identify small molecule agonists of the vitamin D receptor (VDR) signaling pathway (AID 743222; calls by dose curve)
Method in brief: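 Beta-lactamase reporter readout (LiveBLAzer B/G FRET, 2 h RT) in VDR-bla cells after 16 h compound treatment at 37C, 5% CO2; cells pre-incubated 4 h before pin transfer of DMSO solutions.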

[20] = molecular target: Peroxisome proliferator-activated receptor gamma (Homo sapiens) (UniProt P37231); experiment: qHTS assay to identify small molecule antagonists of the peroxisome proliferator-activated receptor gamma (PPARg) signaling pathway (AID 743191; calls by dose curve; also: series mostly up to about 63 µM; nearly all actives have a fitted effect of over 30% in size)
Method in brief: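 GeneBLAzer PPARg UAS-bla HEK293H cells, 5 h post-plating, exposed to compounds 17 h at 37C. LiveBLAzer B/G FRET substrate added for 1 h at room temperature; beta-lactamase reporter read by fluorescence intensity.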

Measured: Potency

c1cc2ccc3cccc4ccc(c1)c2c34
inactive: [1] | [2] | [3] | [4]

O=C(OC1CCCCC1)c1ccccc1C(=O)OC1CCCCC1
inactive: [1] | [2] | [5] | [3] | [6] | [8] | [4] | [9]
active: [7] 46 µM

N#C/C(N)=C(/N)C#N
not listed: [2] | [9] | [20]
inactive: all other assays above

CCOP(=S)(OCC)SCn1nnc2ccccc2c1=O
inactive: [2] | [10] | [3]
active: [1] 54.5 µM | [11] 43.6 µM | [12] 3.06 µM | [15] 54.9 µM | [8] 43.6 µM

COc1cc(CC(C)N)cc2c1OCO2 (configuration not stated)
not listed: [2] | [8] | [9] | [12] | [19]
inactive: all other assays above

S=C=NCc1ccccc1
active: [12] 24.6 µM
inactive: [1] | [2] | [5] | [7] | [14] | [8] | [4] | [19]

CCCN(CCCl)c1c([N+](=O)[O-])cc(C(F)(F)F)cc1[N+](=O)[O-]
not listed: [2] | [7] | [8] | [13] | [16]
inactive: all other assays above

OC(c1ccc(Cl)cc1)(c1ccc(Cl)cc1)c1cccnc1
active: [13] 61.1 µM | [7] 54.9 µM
inactive: [1] | [2] | [5] | [3] | [14] | [16] | [18] | [4] | [19]

ClCc1ccccc1
not listed: [2] | [6] | [7] | [9] | [15] | [17] | [18] | [20]
inactive: all other assays above

Clc1cc(Cl)c(Cl)c(Cl)c1
not listed: [2] | [8] | [15] | [17] | [18]
inactive: all other assays above

O=[N+]([O-])c1ccccc1CCl
active: [10] 0.0988 µM
not listed: [2] | [7] | [8] | [9] | [12]
inactive: all other assays above

CN(N=O)c1ccc([N+](=O)[O-])cc1
not listed: [2] | [7] | [8] | [9] | [13] | [14] | [16]
inactive: all other assays above

O=C=Nc1ccc(Cl)cc1
active: [12] 43.3 µM
inactive: [1] | [5] | [10] | [20] | [11] | [13] | [3] | [7] | [14] | [19]

O=C1c2ccccc2C(=O)C1C(=O)C(c1ccccc1)c1ccccc1
active: [2] 29.8 µM
inactive: [1] | [5] | [3] | [6] | [15] | [4]

CCCCOC(=O)c1ccccc1C(=O)OCc1ccccc1
inactive: [1] | [5] | [10] | [11] | [12] | [13] | [3] | [6] | [7] | [14] | [4]

CCC(Br)(CC)C(=O)NC(N)=O
not listed: [2] | [12] | [15]
inactive: all other assays above

COP(=S)(Oc1cc(Cl)c(Br)cc1Cl)c1ccccc1 (configuration not stated)
active: [2] 27.3 µM | [13] 48.6 µM
inactive: [1] | [5] | [3] | [6] | [14] | [15] | [4] | [19]

Cc1ccc(N)cc1C
not listed: [2] | [4] | [7] | [13] | [15] | [17] | [20]
inactive: all other assays above

CCOP(=O)(OCC)SCCSCC
not listed: [2] | [8] | [14] | [16] | [17] | [18]
inactive: all other assays above

N#Cc1cc(I)c(O)c(I)c1
inactive: [1] | [2] | [5] | [3] | [6] | [4] | [19]

COC(=O)C(Br)CBr (configuration not stated)
inactive: [1] | [2] | [5] | [13] | [3] | [6] | [7] | [14] | [8] | [4] | [19]

CC(C)(Cl)[N+](=O)[O-]
not listed: [2] | [7]
inactive: all other assays above
